Most compounds without a hit are left out; they make up all but 17% or so of the library.
TDP1 cell CPT = qHTS for Inhibitors of human tyrosyl-DNA phosphodiesterase 1 (TDP1): qHTS in cells in presence of CPT; chicken DT40 Tdp1-/-;hTDP1 cells + 20 nM CPT, ATP luminescence, 48 h; Potency, µM (highest dose often 46.2 µM), most hits filed as inhibitors; 420,000 compounds, 12% hits; further: nearly all actives have a fitted effect of over 55% in size
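Cell growth measured by CellTiter-Glo luminescence after a minimum 48 h, 37 C compound exposure with 20 nM CPT in Tdp1-knockout DT40 cells stably expressing hTDP1, seeded 400/well; qHTS titration format.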
ClpP mod = qHTS Assay for Activators of ClpP | purified B. subtilis ClpP, FRET peptide cleavage, 20 min | Potency, µM (top dose mostly 57.5 µM) | 340,000 compounds, 1.9% hits | AID 651965, 2013; active means well fitted falling curve with a large enough effect; inconclusive means small, poorly fitted or top-dose-only effect; inactive means no such curve, though single readings can be large or run the other way; further: the source files actives as falling curves though it sought activators and does not explain the sign; nearly all actives have a fitted effect of over 65% in size
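FRET quenching reversal measured ClpP activation: 10 microg/mL B. subtilis ClpP at pH 8 with the FRET-FV decapeptide, read at 430 nm after 320 nm excitation. The 20-min minus 0-min signal was scaled between DMSO/no-enzyme wells and ADEP (5.8 microM final).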
TDP1 inh = qHTS Assay for Inhibitors of Tyrosyl-DNA Phosphodiesterase (TDP1) | recombinant TDP1, AlphaScreen DNA substrate cleavage | Potency, µM (top dose mostly 130 µM), actives largely listed as inhibitors | 350,000 compounds, 0.28% hits | AID 485290, 2010; further: nearly all actives have a fitted effect of over 40% in size
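Signal: AlphaScreen proximity between streptavidin donor and anti-FITC acceptor beads on intact substrate. Reaction: Tdp1 1 nM, substrate 15 nM final, 5 min RT after 15 min compound preincubation.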
DT40 TDP1 no CPT = qHTS for Inhibitors of human tyrosyl-DNA phosphodiesterase 1 (TDP1): qHTS in cells in absence of CPT | DT40 Tdp1-/- hTDP1 cells, no CPT, ATP luminescence, 48 h | Potency, µM (series often up to 46.2 µM), most hits filed as inhibitors | 420,000 compounds, 15% hits | AID 686978, 2013; further: nearly all actives have a fitted effect of over 55% in size
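No-CPT arm: Tdp1-/-;hTDP1 DT40 cells (400/well) plus compounds, incubated ≥48 hr at 37 °C. Readout CellTiter-Glo luminescence.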
Large screens that a line does not name were inactive. Unless noted, the call rests on the fitted dose curve; in most records, active means well fitted curve in the direction sought with a large enough effect; inconclusive means small, poorly fitted or top-dose-only effect, or another doubt; inactive means no such curve, though single readings can be large; an effect the other way counts as inactive or inconclusive.

OC1(c2ccc(Cl)cc2)CCN(Cc2cn[nH]c2-c2ccc(F)cc2)CC1	TDP1 cell CPT 13µM, DT40 TDP1 no CPT 4.1µM (no result: ClpP mod)
O=C(Nc1ccc(Cl)cc1)C1CCCN(c2ncnc3c2nc2n3CCCCC2)C1 (stereo not drawn)	TDP1 cell CPT 23µM, DT40 TDP1 no CPT 18µM (no result: ClpP mod)
CCCNc1nc2c(c(=O)n(C)c(=O)n2C)n1CCC(C)C	TDP1 cell CPT 16µM, DT40 TDP1 no CPT 16µM
Cc1cccc(-n2ncc(C(=O)N3CCN(C(=O)c4ccco4)CC3)c2C2CCN(C(=O)OC(C)(C)C)CC2)c1	TDP1 cell CPT inconclusive, DT40 TDP1 no CPT inconclusive
Cc1ccccc1CNC(=O)CCC(=O)N1CC2CCCN2c2ccccc21 (stereo not drawn)	TDP1 cell CPT 18.4µM, DT40 TDP1 no CPT 23.1µM
Cc1ccc(Nc2nc(NCc3ccccc3)nc3ccsc23)c(C)c1	TDP1 cell CPT 23µM, ClpP mod inconclusive, DT40 TDP1 no CPT 6.5µM (no result: TDP1 inh)
CC1CCCN(CCCOc2ccccc2-c2ccccc2)C1 (stereo not drawn)	TDP1 cell CPT inconclusive, DT40 TDP1 no CPT 23µM (no result: ClpP mod)
COc1ccccc1NC(=O)NCCN1CCCCC1	none
C[C@H](c1ccccc1)N1C[C@H](COCc2ccccc2)Oc2cc(N3CC[C@@H](N(C)C)C3)ccc2S1(=O)=O	none (no result: TDP1 inh)
CN(C)c1ccc(-c2ccnc3c2CC(C)(C(=O)NCCC(F)(F)F)O3)cc1 (stereo not drawn)	TDP1 cell CPT 7.3µM, DT40 TDP1 no CPT 5.8µM (no result: TDP1 inh)
COc1ccc(OC)c(NC(=O)Nc2c(O)ccc3ccccc23)c1	TDP1 cell CPT 14.6µM, DT40 TDP1 no CPT inconclusive (no result: TDP1 inh)
COc1ccc2sc(NC(=O)CC(C)C)nc2c1	TDP1 cell CPT inconclusive
NC(=S)N/N=C1\CCOc2ccc(Cl)cc21	TDP1 cell CPT 18µM, DT40 TDP1 no CPT inconclusive
O=C(COC(=O)c1nc(Cl)ccc1Cl)Nc1cccc(S(=O)(=O)N2CCOCC2)c1	none (no result: TDP1 inh)
Cc1ccc(C(=O)N2CCN(c3ccc(NC(=S)NC(=O)Cc4ccccc4)cc3)CC2)cc1	TDP1 cell CPT 35µM, DT40 TDP1 no CPT inconclusive
COc1cc(/C=C/c2nc3ccccc3nc2/C=C/c2cc(OC)c(OC)c(OC)c2)cc(OC)c1OC	TDP1 cell CPT 1.3µM, DT40 TDP1 no CPT 4.5µM (no result: TDP1 inh)
COc1ccc2c(c1)C(=O)N(c1ccccc1)C(=O)C2	ClpP mod inconclusive
COc1ccccc1CNc1ncncc1-c1cccc(C#N)c1	none (no result: ClpP mod)
Cc1ccc(Nc2nc(N)nc(CSC(=S)N3CCOCC3)n2)c(C)c1	TDP1 cell CPT inconclusive, DT40 TDP1 no CPT 26µM
COC(=O)CCC(=O)OC1(C)C(=O)C=C2C=C(C3CC3)OC=C2C1=O (stereo not drawn)	none (no result: TDP1 cell CPT, ClpP mod, DT40 TDP1 no CPT)
COc1ccc(-c2nsc(C(=O)N(c3ccc(F)cc3)C(C(=O)NC3CCCC3)c3ccc(OC)cc3)c2N)cc1 (stereo not drawn)	TDP1 cell CPT 16µM, ClpP mod 16µM, DT40 TDP1 no CPT 16µM
O=C(CCS(=O)(=O)c1ccccc1)Nc1nc2c(s1)COc1ccccc1-2	TDP1 cell CPT 4.11µM, DT40 TDP1 no CPT 4.61µM
O=C(NCCc1ccccc1Cl)c1cc2ccccn2n1	TDP1 cell CPT inconclusive, ClpP mod inconclusive, DT40 TDP1 no CPT inconclusive
Cc1cc(/C=C(\C#N)C(=O)Nc2ccc(Cl)cc2)c(C)n1-c1ccc(N2CCOCC2)c([N+](=O)[O-])c1	TDP1 cell CPT 7.3µM, DT40 TDP1 no CPT 7.3µM
Cn1c(N)c(C(=O)COC(=O)Cc2ccc(F)cc2)c(=O)n(C)c1=O	none (no result: ClpP mod)
COc1cc(/C=C(/C#N)c2ccc(F)cc2)ccc1Oc1ccc([N+](=O)[O-])cn1	TDP1 cell CPT 2.9µM, ClpP mod 32µM, DT40 TDP1 no CPT 3.7µM
Cc1ccsc1/C=C/c1ccc2ccccc2n1	TDP1 cell CPT inconclusive, DT40 TDP1 no CPT inconclusive (no result: TDP1 inh)
CCOc1cccc(C(=O)Nc2ccc(N(CC)CC)cc2)c1	TDP1 cell CPT 21µM, DT40 TDP1 no CPT inconclusive
CSc1cccc(N2C(=O)C3CCCN3C2=S)c1 (stereo not drawn)	none (no result: ClpP mod, TDP1 inh)
COc1ccc(C(CC(=O)NCc2ccccc2Cl)N2Cc3ccccc3C2=O)cc1OC (stereo not drawn)	DT40 TDP1 no CPT inconclusive

Screening data from PubChem.
